Drawing on PubChem BioAssay (NCI), this text covers growth for 14 compounds.

Test systems include NCI-H23 lung; NCI-H226 lung; HOP-62 NSCLC; NCI-H460 lung; HOP-92 NSCLC; NCI-H522 lung; A549/ATCC NSCLC; 786-0 renal; COLO 205 colon.
Common to all, as to assay: NCI-60 one-dose screen, 48 h (100 = growth as untreated, 0 = no growth, -100 = all killed)
What all share (settings): 10 µM

Each structure is given as a SMILES string. This is part of a sample that, as a whole, favours compounds with a hit. Of some 83,000 tested, about 20% had one in any assay.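 In brief: 96-well plates, 48 h treatment, single concentration, percent growth endpoint.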 A number with no mark means an inactive call. Active and inactive are the calls of the source. How the source made its calls: active means growth percent below 10; inactive means the rest.

For the compound `COc1cc2cc(Oc3ccc(NC(=O)Nc4ccc(C(F)(F)F)cc4)cc3)c(C)nc2cc1OC`, the growth was 79.3% in the experiment with NCI-H23 lung; 20.9% in the experiment on NCI-H226 lung; 18.8% with HOP-62 NSCLC; 42.8% in the experiment on NCI-H460 lung; 56.3% in the experiment with HOP-92 NSCLC; 63.2% in the experiment on NCI-H522 lung. For the same compound, the growth with A549/ATCC NSCLC was 32.4%; in the experiment with 786-0 renal, 74.9%; in the experiment on COLO 205 colon it was 40.4%.
As for `CCOC(=O)c1cc(C(=O)c2ccc(F)cc2F)n2ccccc12`, the growth with NCI-H23 lung is 101%; with NCI-H226 lung it was 88.2%; in the experiment with HOP-62 NSCLC it was 88.6%; with NCI-H460 lung, 97.5%; in the experiment on HOP-92 NSCLC it was 47.1%; in the experiment on NCI-H522 lung, 70.1%. In addition, the results for the growth with A549/ATCC NSCLC, in the experiment with 786-0 renal and with COLO 205 colon were 86%, 90.6% and 110%, respectively.
As to `O=C(CSc1nnc(-c2ccc(Cl)cc2)o1)Nc1ccc(C(=O)/C=C/c2ccc(Cl)cc2)cc1`, the growth is 87.7% in the experiment with NCI-H23 lung; 93.3% in the experiment on NCI-H226 lung; 95.8% with HOP-62 NSCLC; 98.2% in the experiment with NCI-H460 lung; 106% in the experiment on HOP-92 NSCLC; 86.8% in the experiment with NCI-H522 lung. Also, the growth is 95.6% in the experiment with A549/ATCC NSCLC, 99.9% with 786-0 renal and 117% in the experiment on COLO 205 colon.
Turning to `Oc1cccc(-c2nc3sccn3c2-c2ccncn2)c1`, the growth with NCI-H23 lung is 92.1%; in the experiment with NCI-H226 lung, 94.4%; with HOP-62 NSCLC, 103%; with NCI-H460 lung, 97.8%; in the experiment on HOP-92 NSCLC, 82.6%; in the experiment with NCI-H522 lung it was 98.9%. For the same compound, the figures for the growth in the experiment on A549/ATCC NSCLC, in the experiment with 786-0 renal and in the experiment with COLO 205 colon were 100%, 95.7% and 32.1%, respectively.
On to `COc1cc(-c2nn(-c3cccc(NC(=O)CCN4CCN(Cc5ccccc5)CC4)c3)cc2-c2ccncc2)ccc1Cl`, for which the growth in the experiment on NCI-H23 lung was 20.8%; in the experiment on NCI-H226 lung, 54%; with HOP-62 NSCLC it was 24%; in the experiment with NCI-H460 lung, 1.48% (active); with HOP-92 NSCLC, -0.56% (active); in the experiment on NCI-H522 lung, -31.4% (active). In addition, the growth is 11.6% with A549/ATCC NSCLC, -59.9% (active) in the experiment with 786-0 renal and -50.9% (active) in the experiment with COLO 205 colon.
As for `COc1cccc(CNc2cccc3cn[nH]c23)c1O`, the growth is 94.9% with NCI-H23 lung; 87.6% in the experiment with NCI-H226 lung; 95.3% in the experiment with HOP-62 NSCLC; 111% in the experiment with NCI-H460 lung; 72.3% in the experiment with HOP-92 NSCLC; 86.3% in the experiment on NCI-H522 lung. Also, the growth was 90.6% with A549/ATCC NSCLC, 105% in the experiment with 786-0 renal and 110% with COLO 205 colon.
As to `Cc1ccc(/C=C/C(=O)C(=O)/C=C/c2ccc(C)cc2)cc1`, the growth in the experiment with NCI-H23 lung was 95.4%; in the experiment on NCI-H226 lung, 107%; in the experiment with HOP-62 NSCLC it was 109%; in the experiment with NCI-H460 lung, 104%; in the experiment with HOP-92 NSCLC, 108%; in the experiment on NCI-H522 lung, 81.7%. Besides, the values for the growth in the experiment on A549/ATCC NSCLC, in the experiment on 786-0 renal and with COLO 205 colon were 86.2%, 96.9% and 110%, respectively.
Turning to `OCCn1cccn1`, the growth in the experiment on NCI-H23 lung is 93.1%; in the experiment on NCI-H226 lung, 99.9%; in the experiment with HOP-62 NSCLC it was 104%; in the experiment on NCI-H460 lung it was 102%; in the experiment on HOP-92 NSCLC, 101%; in the experiment with NCI-H522 lung it was 101%. The growth with A549/ATCC NSCLC is 111%; with 786-0 renal it was 109%; in the experiment with COLO 205 colon, 125%.
Consider `CC(CN(C)C)Oc1ccccc1NC1=C(Cl)C(=O)C(Nc2ccccc2OC(C)CN(C)C)=C(Cl)C1=O` (stereo unspecified), for which the growth in the experiment with NCI-H23 lung is -70.7% (active); in the experiment with NCI-H226 lung it was -94.4% (active); with HOP-62 NSCLC, -97.6% (active); in the experiment with NCI-H460 lung, -4.55% (active); in the experiment on HOP-92 NSCLC, -60.7% (active); in the experiment on NCI-H522 lung it was -73.4% (active). Moreover, the results for the growth with A549/ATCC NSCLC, in the experiment on 786-0 renal and in the experiment on COLO 205 colon were 1.98% (active), -71.5% (active) and -67.3% (active), respectively.
Regarding `S=c1cnc2ccccc2[nH]1`, the growth was 98.4% with NCI-H23 lung; 107% in the experiment with NCI-H226 lung; 93.3% in the experiment with HOP-62 NSCLC; 96.3% in the experiment on NCI-H460 lung; 79.4% in the experiment on HOP-92 NSCLC; 95.5% in the experiment on NCI-H522 lung. Further, the growth in the experiment on A549/ATCC NSCLC was 93.5%; in the experiment with 786-0 renal, 98.9%; with COLO 205 colon, 95%.
For `CC(=O)COc1ccc(Cl)cc1Cl`, the growth in the experiment with NCI-H23 lung is 106%; in the experiment on NCI-H226 lung it was 93%; with HOP-62 NSCLC, 110%; in the experiment with NCI-H460 lung, 110%; with HOP-92 NSCLC, 91%; in the experiment on NCI-H522 lung, 107%. The growth in the experiment on A549/ATCC NSCLC was 107%; in the experiment on 786-0 renal, 103%; in the experiment with COLO 205 colon, 114%.
Take `COc1ccc(-c2cc(-c3ccc(Cl)cc3)nc(SCCCCCCC(=O)NO)n2)cc1OC`: the growth was 42.7% with NCI-H23 lung; 69.3% with NCI-H226 lung; 62.4% in the experiment with HOP-62 NSCLC; 19.7% with NCI-H460 lung; 40.6% in the experiment with HOP-92 NSCLC; 45.4% in the experiment on NCI-H522 lung. In addition, the growth is 58.5% with A549/ATCC NSCLC, 51.3% in the experiment with 786-0 renal and 66.4% in the experiment on COLO 205 colon.
As for `CCOC(=O)c1cc(C(=O)c2cc(OC)c(OC)c(OC)c2)n2ccc(-c3cc[n+](CC(=O)c4cc(OC)c(OC)c(OC)c4)cc3)cc12`, the growth in the experiment with NCI-H23 lung is 63.6%; in the experiment with NCI-H226 lung it was 90.8%; in the experiment with HOP-62 NSCLC, 94.8%; in the experiment with NCI-H460 lung, -10.3% (active); in the experiment with HOP-92 NSCLC, 46.2%; with NCI-H522 lung, -21.5% (active). The growth in the experiment with A549/ATCC NSCLC was 31.3%; in the experiment on 786-0 renal, -82.3% (active); in the experiment on COLO 205 colon, 43.7%.
For the compound `O=C(N/N=C/c1ccc(Cl)cc1)c1ccc(Cc2n[nH]c(=O)c3cccnc23)cc1`, the growth in the experiment with NCI-H23 lung was 90.6%; in the experiment with NCI-H226 lung, 96.1%; with HOP-62 NSCLC, 97.3%; in the experiment with NCI-H460 lung, 109%; with HOP-92 NSCLC, 95.2%; with NCI-H522 lung, 89%. Also, the growth with A549/ATCC NSCLC is 103%; in the experiment with 786-0 renal, 101%; in the experiment on COLO 205 colon, 104%.
